3T3 cytotox – NIH 3T3 cell cytotoxicity. actives 4.3% (n = 94,000). NIH 3T3 viability, CellTiter-Glo ATP luminescence, 48-72 h. Potency, µM (series often up to 96.7 µM), hits mostly inhibitors; also: nearly all actives have a fitted effect of over 55% in size
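Cytotoxicity was measured by CellTiter-Glo ATP luminescence after 48 or 72 h compound exposure at 37 °C. Mouse NIH 3T3 fibroblasts were seeded at 400 cells/well and dosed by 23 nL pin transfer.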
NPR1 antag – human Npr1 receptor antagonism; actives 1.6% (n = 76,000); Potency, µM (titrated, usually from 46.3 µM), actives largely listed as inhibitors; AID 1347048; P16066; HEK293 hNpr1 GloSensor cGMP, ANP-stimulated luminescence; calls by dose curve; also: nearly all actives have a fitted effect of over 60% in size
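HEK293 cells stably expressing human Npr1 and cGMP GloSensor pGS-40F, loaded 2 h with 2% GloSensor reagent, given compound 30 min at room temperature. Luminescence read before and 20 min after 0.1 nM hNppA.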
HEK cytotox – cytotoxic compounds in HEK 293 cells; Potency, µM (series often up to 115 µM), most hits filed as inhibitors; HEK 293 viability, ATP luminescence (CellTiter-Glo), 48-72 h; actives 6.6% (n = 94,000); also: nearly all actives have a fitted effect of over 60% in size
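250 HEK 293 cells/well; compound by pintool; incubated 48 or 72 hr at 37 degree Celsius; CellTiter-Glo added, 10 min RT, luminescence imaged.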
FLuc inh – inhibitors of firefly (Photinus pyralis) luciferase; Potency, µM (titrated, usually from 115 µM), usual class: inhibitors; purified P. pyralis luciferase, luminescence, biochemical; actives 2.5% (n = 76,000); also: nearly all actives have a fitted effect of over 65% in size
Target sequence (P08659 whole entry, looked up): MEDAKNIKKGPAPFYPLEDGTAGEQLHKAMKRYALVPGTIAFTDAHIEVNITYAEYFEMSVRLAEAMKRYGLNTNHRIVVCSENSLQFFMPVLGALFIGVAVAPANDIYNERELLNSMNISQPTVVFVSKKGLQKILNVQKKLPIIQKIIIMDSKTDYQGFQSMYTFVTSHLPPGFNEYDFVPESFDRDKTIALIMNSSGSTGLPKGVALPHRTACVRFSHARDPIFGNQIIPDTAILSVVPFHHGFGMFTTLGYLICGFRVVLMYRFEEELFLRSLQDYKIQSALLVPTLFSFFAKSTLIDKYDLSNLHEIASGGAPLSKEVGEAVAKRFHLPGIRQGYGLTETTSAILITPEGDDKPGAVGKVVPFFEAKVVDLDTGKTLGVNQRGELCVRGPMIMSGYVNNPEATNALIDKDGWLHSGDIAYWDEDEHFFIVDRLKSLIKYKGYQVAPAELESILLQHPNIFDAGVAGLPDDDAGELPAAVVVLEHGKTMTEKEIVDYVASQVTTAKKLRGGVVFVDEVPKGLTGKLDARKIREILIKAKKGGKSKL
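Luminescence read by CCD imaging after purified firefly luciferase (10nM final) was added to substrate buffer holding 10uM D-luciferin and 10uM ATP, pH 7.5, pre-dosed with compound.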
Each line names hits and unclear results; the compound was inactive in the other large screens; ! = not active in a repeat. Only some compounds are listed: those with a hit (about 11% of all), similar ones and a draw of the others. Unless noted, calls follow the shape of the dose curve; as a rule, active = well fitted curve in the direction sought with a large enough effect; inconclusive = small, poorly fitted or top-dose-only effect, or another doubt; inactive = no such curve, though single readings can be large; an effect the other way counts as inactive or inconclusive.

COc1cccc([S+](=O)([O-])N2CCC3(C2)OC(=O)Nc2ccccc23)c1 (stereo not drawn)	3T3 cytotox inconclusive, HEK cytotox inconclusive
CC(C)C[C@@H]1N[C@H](C(=O)N2CCCC2)Cc2cn(Cc3ccccn3)c3cccc1c23	3T3 cytotox inconclusive, HEK cytotox 112µM
CCOc1ccc(NC(=O)Cn2ccn3nc4c(c3c2=O)CC(C)CC4)cc1 (stereo not drawn)	3T3 cytotox 32µM, HEK cytotox 40µM
CC(C)c1nc2c(c(-c3ccc(O)cc3)n1)CCN(Cc1ccc(C(F)(F)F)cc1)CC2	3T3 cytotox 40µM, HEK cytotox 35µM
CSc1ccc(-c2cccc(C(=O)NCCN[S+](=O)([O-])c3ccc(C)cc3)c2)cc1	3T3 cytotox inconclusive, HEK cytotox 39.8µM (no result: NPR1 antag, FLuc inh)
c1ccc2cc(-c3noc([C@@H]4Cc5nc[nH]c5CN4CC4CCCCC4)n3)ccc2c1	3T3 cytotox 50µM, HEK cytotox 71µM, FLuc inh inconclusive
CCOc1ccc2c(n1)CCN(C(=O)Nc1ccccc1OCC)C2	3T3 cytotox inconclusive, HEK cytotox inconclusive, FLuc inh inconclusive
COc1cccc(-c2ncc3c(n2)OCCN(Cc2ccc(F)cc2F)C3=O)c1F	HEK cytotox inconclusive, FLuc inh 15.8µM
COCCOCC(=O)N1CCOc2ccc(CN3CCc4ccccc4C3)cc2C1	none
Clc1ccccc1C1Cn2cnc(-c3nc(-c4ccccc4)no3)c2CO1 (stereo not drawn)	none
CC(C)c1noc(-c2ccn3c(CNC(=O)c4ccc(F)cc4Cl)nnc3c2)n1	none
Cc1ccc2nc(NC(=O)C3CC(=O)N(c4n[nH]c5ccccc45)C3)sc2c1 (stereo not drawn)	3T3 cytotox 31.6µM, HEK cytotox 39.8µM
CCOC(=O)C1(Cc2ccccc2Cl)CCN(C(=O)c2ccsc2)CC1	HEK cytotox 79µM, FLuc inh 25µM
CC(C)(Oc1nn(Cc2cccc(Cl)c2)c2ccccc12)C(=O)NC1CCOCC1	3T3 cytotox inconclusive, HEK cytotox 89µM
COc1ccc(CNC(=O)c2cc(-c3cccc(C(F)(F)F)c3)c3nncn3n2)cc1	HEK cytotox inconclusive (no result: NPR1 antag, FLuc inh)
COc1ccc2c(c1)nc1n2[C@@H](CNCc2ccc3c(c2)OCO3)COC1	3T3 cytotox inconclusive, NPR1 antag inconclusive, HEK cytotox 56µM
N#Cc1cccc(CN2CCC(c3nc4ccc(F)cc4c(=O)[nH]3)CC2)c1	3T3 cytotox inconclusive, HEK cytotox 22µM!
Cc1cnc(-c2ccncc2)n1CCC1CCN(C(=O)C(C)Oc2ccccc2)CC1 (stereo not drawn)	3T3 cytotox inconclusive, HEK cytotox 45µM (no result: NPR1 antag, FLuc inh)
COc1ccc2c(c1)OC[C@@H]1CN(C)C(=O)CCN(C(=O)c3ccccc3OC)[C@H]21	3T3 cytotox inconclusive (no result: NPR1 antag, FLuc inh)
CC1=C[C@@H](CNCc2cccnc2)[C@H](C(C)C)C[C@H]1Cc1nnc(-c2ccccc2)o1	3T3 cytotox inconclusive, HEK cytotox 79µM
O=C(CNC(=O)c1cccc(-c2ccc(C(F)(F)F)cc2)c1)NCCc1ccccc1	HEK cytotox inconclusive (no result: NPR1 antag, FLuc inh)
COCC(=O)Nc1cc(C2CC2)nn1C	none (no result: NPR1 antag, FLuc inh)
CS(=O)(=O)N1CCCC(OCc2noc(-c3cccnc3)n2)C1 (stereo not drawn)	none (no result: NPR1 antag, FLuc inh)
Cc1ccc(-c2cccc(CN3CCCC(NC(=O)C4CCCC4)C3)c2)cc1Cl (stereo not drawn)	none (no result: NPR1 antag, FLuc inh)
Clc1ccc(-c2cnc([C@@H]3COCCN3Cc3cnc[nH]3)[nH]2)cc1	none
CC(=O)NC1(C)CCN(Cc2ccc(-c3ccccc3Oc3ccccc3)cc2)C1 (stereo not drawn)	3T3 cytotox 39.8µM, HEK cytotox 56.2µM
CCC(CC)C(=O)NC[C@@H]1C=C(C)[C@H](Cc2nc3ccc(OC)cc3[nH]2)C[C@H]1C(C)C	3T3 cytotox inconclusive, HEK cytotox 44.7µM
COCCNC(=O)[C@H]1C[C@H](Oc2ccccc2)CN1Cc1cccn1C	HEK cytotox inconclusive
CC1(c2ccccc2)N(Cc2ccccc2)C(=O)OC12CCN(C(=O)COc1ccccc1)CC2 (stereo not drawn)	3T3 cytotox 28µM, HEK cytotox inconclusive
C1CNCC(c2nc(CCOCC3CC3)no2)C1 (stereo not drawn)	HEK cytotox inconclusive
CN1CCC(Cn2ccc3c(N4CCOCC4)nc(-c4cccc5[nH]ncc45)cc32)CC1	3T3 cytotox 45µM, HEK cytotox inconclusive
COc1ccc(CCNC(=O)c2ccc3nnc(C4CCOCC4)n3c2)cc1	none (no result: NPR1 antag, FLuc inh)
COc1ccc(-c2nnc3ccc(N4CCCC4)nn23)nc1	3T3 cytotox 32µM
O=C(O)c1cccc(-c2n[nH]c3c2CC(=O)N(c2ccccc2)C3)c1	3T3 cytotox inconclusive, HEK cytotox inconclusive, FLuc inh 63µM
O=S(=O)(Cc1ccccc1)N1CCC(Oc2ccc(-c3noc(C4CC4)n3)cc2)C1 (stereo not drawn)	3T3 cytotox inconclusive, NPR1 antag inconclusive, HEK cytotox 40µM
COc1ccc(-c2cn3c(n2)CO[C@@H](CNC2CCCC2)C3)cc1	none
COc1ccccc1-c1n[nH]c2c1CC(=O)N(Cc1ccccc1)C2	3T3 cytotox inconclusive, HEK cytotox inconclusive
COCC(=O)N[C@@H]1CN(C(=O)c2ccc(F)cc2)CC[C@@H]1CO	none
Cc1nc(CNC(=O)c2ccc3oc(-c4cccc(F)c4)nc3c2)cs1	HEK cytotox inconclusive, FLuc inh 32µM
COc1ccc(C(=O)N2C[C@@H](F)[C@@H](OCc3nc4ccccc4o3)C2)cc1	HEK cytotox 100µM
O=C(Cc1ccc(F)cc1)N1CCN(C(=O)c2nc3cccnc3n(Cc3ccccc3)c2=O)CC1	none (no result: NPR1 antag, FLuc inh)
Cn1ccc2cc(NCc3nnc(C(=O)N4CCC[C@@H]4CN4CCCC4)n3-c3ccccc3)ccc21	3T3 cytotox inconclusive, FLuc inh inconclusive
CCN1CCN(C(=O)c2cc(-c3ccc(F)cc3)c3nncn3n2)CC1	none (no result: NPR1 antag, FLuc inh)
O=C1c2cnc(-c3cc(F)cc(F)c3)nc2OCCN1Cc1ccc(F)cc1F	HEK cytotox inconclusive
Cc1ccccc1C(=O)NC1CCN(c2ccc3nnc(C4CC4)n3n2)CC1	3T3 cytotox inconclusive (no result: NPR1 antag, FLuc inh)
CN1CCC(Cn2ccc3c(N4CCOCC4)nc(-c4cccc(C(N)=O)c4)cc32)CC1	3T3 cytotox 100µM, HEK cytotox inconclusive
COc1ccc(Cl)cc1S(=O)(=O)N1CCC(n2cnnc2-c2ccccc2)CC1	3T3 cytotox inconclusive
CN(C)c1ccc(CN2CCCC3(C2)C(=NC2CCCC2)NC(=O)N3c2cc(F)cc(F)c2)cc1 (stereo not drawn)	none (no result: NPR1 antag, FLuc inh)
